Compounds with a hit are over-represented: about 2.7% of the library has one in this group of screens.
NRP1-CendR mod: alters CendR peptide binding to human NRP-1; AID 602438; FAM-RPARPAR peptide binding to NRP-1, fluorescence polarization; inhibition, % at 25 µM; 360,000 tested, 0.85% active;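 active = inhibition or corrected inhibition above about 18%, plus a signal ratio from 0.5 to 1.5, limit read from the data, passing the limit was not always enough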
ATG4B inh: inhibitors of human ATG4B cysteine protease; Q9Y4P1; ATG4B cleavage of LC3-PLA2, NBD-HPC fluorescence, 1 h; inhibition, % at 8.33 µM; 340,000 tested, 0.51% active; in the data active = inhibition above about 40%
Target sequence (Q9Y4P1 whole entry, looked up): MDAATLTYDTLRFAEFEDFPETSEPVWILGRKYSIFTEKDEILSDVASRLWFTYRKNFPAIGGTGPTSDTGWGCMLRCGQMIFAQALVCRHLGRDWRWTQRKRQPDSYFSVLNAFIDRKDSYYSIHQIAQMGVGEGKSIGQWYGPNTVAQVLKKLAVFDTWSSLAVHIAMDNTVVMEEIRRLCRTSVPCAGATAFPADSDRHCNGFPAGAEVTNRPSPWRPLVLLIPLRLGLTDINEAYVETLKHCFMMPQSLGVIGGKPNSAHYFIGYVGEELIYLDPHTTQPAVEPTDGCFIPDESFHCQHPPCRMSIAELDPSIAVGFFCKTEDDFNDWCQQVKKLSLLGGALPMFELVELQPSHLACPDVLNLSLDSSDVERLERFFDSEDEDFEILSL
MPTP block: permeability transition pore inhibition; isolated mouse mitochondria, Ca2+ swelling absorbance, 30 min; inhibition, % at 10 µM; 360,000 tested, 1.4% active;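 active = inhibition of 50% or more, scaled per plate between neutral and stimulator controls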
SKN-1 inh: inhibitors of C. elegans SKN-1 | C. elegans VP596 Pgst-4::GFP/RFP ratio, acrylamide-induced, 24 h | inhibition, % at 21.8 µM | 360,000 tested, 0.49% active | AID 624304;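 active = interference check ratio from 0.5 to 1.5 plus GFP to RFP signal ratio inhibition reaching or exceeding a fixed threshold, cut at about 30% in these data, passing the limit was not always enough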
F508del corr: correctors of CFTR F508del function in bronchial epithelial cells | CFBE cells, YFP halide quenching; stimulated with forskolin plus potentiator P3; % fluorescence drop versus neutral controls | activity (quench increase), % at 7.58 µM | 350,000 tested, 0.36% active;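 active = mean added fluorescence quench of at least 8% versus neutral control, with both replicates also reaching 8%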;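 note: cells transiently co-express mutant CFTR-F508del with the halide-sensitive YFP; corrector assay measuring rescue of mutant channel to the surface after 24 h compound exposure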
ATG4B confirm: confirmation of human ATG4B inhibitors. shares compounds with ATG4B inh. ATG4B protease fluorescent substrate cleavage assay. inhibition, % at 8.33 µM. 320 tested, 92% active; in the data active = inhibition above about 39%
PLA2 counter: inhibits human PLA2, flagging false ATG4B inhibitors | AID 588402 | inhibition, % at 8.33 µM | 1,600 tested, 66% active | shares compounds with ATG4B inh | purified PLA2, NBD-C6-HPC fluorescence, 45 min; in the data active = inhibition above about 50%
Target sequence (P04054 whole entry, looked up): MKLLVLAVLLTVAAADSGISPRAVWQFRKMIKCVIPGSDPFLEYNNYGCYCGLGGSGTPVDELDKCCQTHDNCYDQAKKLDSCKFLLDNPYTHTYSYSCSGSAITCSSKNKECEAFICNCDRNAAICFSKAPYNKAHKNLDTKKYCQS
MPTP counter: mitochondrial membrane potential, counter-screen; shares compounds with MPTP block; isolated mitochondria, Rhodamine 123 fluorescence; inhibition, % at 10 µM; 5,000 tested, 78% active; AID 624504; in the data active = inhibition above about 22%
MPTP swell DR: dose response confirmation of mitochondrial permeability transition pore inhibitors | shares compounds with MPTP block | isolated mitochondria swelling, absorbance | IC50, µM | 780 tested, 58% active; in the data active = IC50 below about 20 µM
MPTP counter DR: active in counter-screen for permeability transition pore inhibitors; IC50, µM; isolated mitochondria counterscreen, fluorescence read-out; shares compounds with MPTP block; 780 tested, 49% active; in the data active = IC50 below about 80 µM
Each line names hits and unclear results; the compound was inactive in the other large screens (follow-up assays come after a bar, where shown).

O=C(Nc1nc(-c2ccccc2)cs1)c1ccccc1NS(=O)(=O)c1ccc(F)cc1	ATG4B inh 54, MPTP block 93 (no result: F508del corr) | PLA2 counter 62 | MPTP counter 35
Cc1ccc(/C(=N/Nc2nc3ccccc3s2)C2=C(O)c3ccccc3C2=O)cc1	ATG4B inh 45, MPTP block 90 | PLA2 counter 65 | MPTP counter 71
O=C(Nc1ccc(OC(F)(F)F)cc1)Nc1cccc([N+](=O)[O-])c1	ATG4B inh 49, MPTP block 75 (no result: F508del corr) | PLA2 counter 58 | MPTP counter 64
O=C1/C(=C\c2cc([N+](=O)[O-])ccc2O)SC(=S)N1Cc1ccc(Cl)cc1	ATG4B inh 52, MPTP block 52 | PLA2 counter 51 | MPTP counter inactive
C=CC[C@@H](CC(=O)N[C@@H](CO)Cc1ccccc1)C(=O)N[C@@H](COC(=O)[C@@H](CC=C)CC(=O)OC(C)(C)C)Cc1c[nH]c2ccccc12	none
S=C(NCc1ccc(Cl)cc1Cl)NC1CCCCC1	ATG4B inh 44, MPTP block 106 (no result: F508del corr) | PLA2 counter 55 | MPTP counter 85
CCC(=O)N1[C@H](CO)[C@@H]2c3ccccc3N(C(=O)c3ccncc3)C[C@@H]21	none (no result: NRP1-CendR mod, ATG4B inh, MPTP block, SKN-1 inh)
S=C(Nc1cccc(Cl)c1)Nc1ccccc1Oc1ccccc1	ATG4B inh 86, MPTP block 91 (no result: F508del corr) | PLA2 counter 88 | MPTP counter 110
COc1ccc(C(C)=NNC(=O)c2cccc(S(=O)(=O)N3CCCC3)c2)cc1	none
Cc1noc(C)c1NC(=O)Nc1ccc2c(c1)CC(=O)N([C@H](C)CO)C[C@H](C)[C@@H](CN(C)Cc1ccncc1)O2	none (no result: NRP1-CendR mod, ATG4B inh, MPTP block, SKN-1 inh)
CCOc1ccc(NC(=O)C2CCN(S(C)(=O)=O)CC2)cc1	none
CC(C)COc1ccc(CNC(=S)NCc2ccccc2)cc1	ATG4B inh 64, MPTP block 53 (no result: F508del corr) | PLA2 counter 76 | MPTP counter 82
O=C(NCC[C@H]1CC[C@H](NS(=O)(=O)c2ccc(Cl)cc2)[C@@H](CO)O1)c1ccccc1F	none (no result: NRP1-CendR mod, ATG4B inh, MPTP block, SKN-1 inh)
O=C1/C(=C\c2cccc(O)c2O)SC(=S)N1Cc1ccccc1	ATG4B inh 74, MPTP block 92 | PLA2 counter 89 | MPTP counter 46
COc1ccc(NC(=O)c2nc3ccccc3s2)cc1	none
Cc1ccccc1CN(CC(=O)Nc1cccc([N+](=O)[O-])c1)S(=O)(=O)c1ccc(Cl)cc1	ATG4B inh 64, MPTP block 89 (no result: F508del corr) | PLA2 counter 77 | MPTP counter 80
Fc1ccc(NC(=S)Nc2ccccc2OC(F)F)cc1Cl	ATG4B inh 48, MPTP block 100 (no result: F508del corr) | PLA2 counter 59 | MPTP counter 76
C[C@H](O)C#Cc1cnc2c(c1)C(=O)N([C@@H](C)CO)C[C@H](C)[C@@H](CN(C)C(=O)Nc1ccc(C(F)(F)F)cc1)O2	none (no result: NRP1-CendR mod, ATG4B inh, MPTP block, SKN-1 inh)
O=C(CC1CC1)N1CC(=O)N2[C@H](C1)[C@H](c1ccc(-c3ccccc3)cc1)[C@@H]2CO	none (no result: NRP1-CendR mod, ATG4B inh, MPTP block, SKN-1 inh)
Cc1ccc(C(C)C)c(OCC(=O)Nc2ccccc2N2CCN(C)CC2)c1	ATG4B inh 54, MPTP block 83 (no result: F508del corr) | PLA2 counter 66 | MPTP counter inactive | MPTP swell DR inactive | MPTP counter DR inactive
C[C@@H]1CCCCO[C@H](CN(C)S(=O)(=O)c2ccccc2)[C@H](C)CN([C@@H](C)CO)C(=O)c2cc(NC(=O)CCCN(C)C)ccc2O1	none (no result: NRP1-CendR mod, ATG4B inh, MPTP block, SKN-1 inh)
COc1ccc(-c2n[nH]c(C(F)(F)F)c2-c2cc3ccccc3o2)c(O)c1	ATG4B inh 58, MPTP block 55 (no result: F508del corr) | ATG4B confirm 64 | PLA2 counter inactive | MPTP counter 60
CN(N)c1ccc2c(C(F)(F)F)cc(C(F)(F)F)nc2n1	none
O=C(NCC1CC1)[C@@H]1[C@@H](CO)[C@@H]2Cn3c(cccc3=O)[C@H]1N2C(=O)c1cccnc1	none (no result: NRP1-CendR mod, ATG4B inh, MPTP block, SKN-1 inh)
CC(C)(C)c1ccc(C(=O)C2CCCN(C(=O)c3ccccn3)C2)cc1 (stereo not given)	ATG4B inh 43, MPTP block 70 | ATG4B confirm 81 | PLA2 counter inactive | MPTP counter 93
COc1ccc(C(=O)/C=C2\Sc3ccccc3N2C)cc1	none
O=S(=O)(Nc1cc2nc3ccccc3nc2n1Cc1ccccc1)c1ccc(Cl)cc1	ATG4B inh 45, MPTP block 58 | PLA2 counter inactive | MPTP counter 36
COc1ccc(Nc2nc3ccccc3nc2NS(=O)(=O)c2ccc(NC(C)=O)cc2)cc1	none
S=C(Nc1ccccc1Oc1ccccc1)Nc1cccc(Cl)c1Cl	NRP1-CendR mod 28, ATG4B inh 88, MPTP block 78 (no result: F508del corr) | PLA2 counter 95 | MPTP counter 69
O=C(c1cccc(F)c1)N1CC2(C1)[C@@H](c1ccccc1)[C@@H](CO)N2C(=O)C1CC1	none (no result: NRP1-CendR mod, ATG4B inh, MPTP block, SKN-1 inh)
COc1ccc(NC(=O)N(C)C[C@@H]2Oc3cc(-c4cccc(C(=O)N(C)C)c4)ccc3S(=O)(=O)N([C@H](C)CO)C[C@@H]2C)cc1	none (no result: NRP1-CendR mod, ATG4B inh, MPTP block, SKN-1 inh)
C[C@@H]1CN([C@H](C)CO)C(=O)c2cc(NC(=O)CCN3CCOCC3)ccc2O[C@H]1CN(C)C(=O)Nc1ccc2c(c1)OCO2	none (no result: NRP1-CendR mod, ATG4B inh, MPTP block, SKN-1 inh)
O=C(C[C@@H]1CC[C@H]2[C@@H](COC[C@H](O)CN2CC2CCCCC2)O1)NCc1ccc(Cl)cc1	none (no result: NRP1-CendR mod, ATG4B inh, MPTP block, SKN-1 inh)
C[C@H](CO)N1C[C@H](C)[C@@H](CN(C)Cc2ccc3c(c2)OCCN3C)OCc2cn(nn2)CCCC1=O	none (no result: NRP1-CendR mod, ATG4B inh, MPTP block, SKN-1 inh)
Cc1cccc(C)c1-n1cccc1/C=C1/C(=N)N2C(=NC1=O)SN=C2S(C)(=O)=O	ATG4B inh 89, MPTP block 67 | PLA2 counter 90 | MPTP counter 75
Cc1nc2c(C(=O)NCCC(C)C)c[nH]n2c(=O)c1Cc1ccccc1F	ATG4B inh 51, MPTP block 78 (no result: F508del corr) | PLA2 counter 63 | MPTP counter 59
O=C(CSc1nc2ccc(Cl)cc2[nH]1)NCCc1ccc(Cl)cc1	ATG4B inh 46, MPTP block 69 (no result: F508del corr) | PLA2 counter 50 | MPTP counter 60
COc1cccc(N2CC(O)=C(c3nc4ccccc4s3)C2=N)c1	none
Cc1ccc(NC(=S)Nc2ccc(Cl)c(Cl)c2)c(OC(F)F)c1	ATG4B inh 53, MPTP block 100 | PLA2 counter 61 | MPTP counter 90
C[C@@H]1CN([C@@H](C)CO)C(=O)c2cc(NS(=O)(=O)c3cccs3)ccc2O[C@@H]1CN(C)S(=O)(=O)c1ccccc1	none (no result: NRP1-CendR mod, ATG4B inh, MPTP block, SKN-1 inh)

Screening results from PubChem BioAssay.
